EWS-Fli inh – EWS/Fli-driven NR0B1 reporter inhibitors, primary screen, A673 cells, NR0B1 luciferase, luminescence, MLPCN library. inhibition, % at 12.6 µM. actives 0.67% (n = 350,000). viability-normalised;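 active = mean inhibition of at least 50% after viability correction, with every replicate also passing that limit; inconclusive = mean reaches 50% but only one of two replicates passes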;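 note: firefly luciferase signal divided by Alamar Blue viability fluorescence both relative to DMSO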
INS-1E GSIS act – GLuc luminescence reporter in INS-1E cells, primary screen for activators of glucose-dependent secretion of insulin; INS-1E GLuc reporter insulin secretion, 2-3 h; activation, % at 16.6 µM; actives 0.61% (n = 370,000); AID 743287, 2014;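 active = lowest replicate activation of at least 40%, so every replicate reaches that level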;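 note: 0% = median of neutral control wells and 100% = median of IBMX positive control wells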
PGC1a acetyl inh – inhibitors of PGC1a acetylation signal, primary screen, cell-based, U2OS, AlphaScreen, inhibitor mode; actives 0.17% (n = 350,000); inhibition, % at 15.6 µM; AlphaScreen anti-acetyl-lysine; with virally co-expressed GCN5 acetyltransferase; AID 651687, 2012;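 active = every replicate shows inhibition of at least 40%; inconclusive = mean inhibition at least 40% but some replicate below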;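 note: 0% = neutral control wells and 100% = positive control wells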
Env fusion inh – inhibitors of HIV-1 Env-driven cell-cell fusion, primary screen, HeLa-JRFL effector, CEM21 target cells, luciferase; inhibition, % at 12.3 µM; actives 1.1% (n = 360,000);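 active = mean replicate inhibition score of at least 50 and every replicate individually at or above 50; inconclusive = only one of the two criteria met; inactive = mean below 50 and not all replicates reaching 50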;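 note: 0% = plate neutral controls and 100% = maraviroc near 300 nM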
CFTR F508del cor – F508del CFTR correction, initial screen, CFBE line, single point | CFBE cells, YFP halide quenching; stimulated with forskolin plus potentiator P3; % fluorescence drop versus neutral controls | activity (quench increase), % at 7.58 µM | actives 0.36% (n = 350,000) | AID 720511, 2013;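 active = mean added fluorescence quench of at least 8% versus neutral control, with both replicates also reaching 8%; inconclusive = only one of the mean or replicate conditions met; inactive = mean below 8% and not both replicates reaching 8%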;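 note: cells transiently co-express mutant CFTR-F508del with the halide-sensitive YFP; corrector assay measuring rescue of mutant channel to the surface after 24 h compound exposure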
PAX8 reporter – inhibitors of PAX8-driven TPO luciferase reporter, primary screen, RMG-I cells, single concentration; SteadyGlo, 24 h; inhibition, % at 12.6 µM; actives 1.2% (n = 360,000); AID 652154, 2013;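 active = mean replicate inhibition at least 60% with every replicate also reaching 60%; inconclusive = only one of the two criteria is met; inactive = mean below 60% and not all replicates reaching 60%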;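 note: luciferase light reporting Pax8 driven TPO promoter activity; plate controls were median of neutral control wells for no effect and mitoxantrone controls for full effect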
* marks the source's active call; other numbers are inactive results; ? = inconclusive; . = no result given; ! = not active in a repeat; [ ] = dose if it differs, or a comment. Sampled rows, rich in hits. Any-hit rate of the full collection: about 2.7%.

SMILES | EWS-Fli inh | INS-1E GSIS act | PGC1a acetyl inh | Env fusion inh | CFTR F508del cor | PAX8 reporter
CCc1ccc(OCC(=O)NC(NC(=S)Nc2ccccc2)C(Cl)(Cl)Cl)cc1 (configuration not stated) | . | 199* | -19 | -3 | . | 21
Cc1ccc2nc(N(CCCN(C)C)C(=O)c3ccc4c(c3)CCCC4)sc2c1 | . | 4 | -4 | -1 | . | -11
C[C@@H]1CCCCO[C@H](CN(C)S(=O)(=O)c2cn(C)cn2)[C@H](C)CN([C@@H](C)CO)C(=O)c2cc(NC(=O)NC3CCCCC3)ccc2O1 | 0 | -4 | -6 | -5[16.7 µM] | -1 | -11
Cc1noc(C)c1NC(=O)Nc1cccc2c1O[C@H](CN(C)Cc1ccncc1)[C@H](C)CN([C@H](C)CO)C2=O | . | 13 | 4 | -16[16.7 µM] | 0 | 1
C[C@H]1CCCCO[C@H](CN(C)C(=O)CCC(F)(F)F)[C@@H](C)CN([C@@H](C)CO)C(=O)c2cc(NS(=O)(=O)c3ccc(F)cc3)ccc2O1 | 2 | -12 | -11 | 34[16.7 µM] | -2 | -13
COc1ccccc1C#Cc1ccc([C@H]2[C@H](C#N)N(C(=O)C3CCC3)[C@H]2CO)cc1 | -6 | -14 | 31 | 4[16.7 µM] | -3 | 106*
O=C(O)c1cccc(-n2sc3ccccc3c2=O)c1 | -1 | 51 | -4 | -15 | -5 | -2
CN(CCOc1ccc(-c2ccn(S(=O)(=O)c3ccc(Cl)cc3)n2)cc1)c1ccccn1 | . | . | -13 | 60* | . | 7
CC1=C(C(N)=O)C(c2cccnc2)n2nc(SCc3ccccc3Cl)nc2N1 (configuration not stated) | . | . | -14 | . | . | .
CCCCCCCCN1C(=O)[C@@H](CC(=O)N2CCOCC2)C[C@@]2(C(=O)OC)C1=C[C@H](C1CCCC1)O[C@@H]2C | 6 | . | . | 17 | 4 | 8
O=c1c2ccccc2nnn1CSc1nnc(COc2ccc(Cl)cc2)n1Cc1ccco1 | . | . | 2 | 70* | . | .
CCN(CC)S(=O)(=O)c1ccc(N/N=C/c2cc(OC)ccc2O)nc1 | 8 | 18 | . | 14 | . | 68*
COc1ccc(-c2cc(=O)oc3cc(OC(=O)C4CCCCC4)c(Cl)cc23)cc1 | 10 | -2 | . | 66* | 0 | -27
CCCN1C(=O)/C(=C\C=C2\N(CC)c3ccccc3C2(C)C)SC1=S | -27 | 12 | 5 | 11 | 16* | 15
CCN(C[C@H]1N[C@@](C)(C(=O)OC)[C@H]2C(=O)N(Cc3ccccc3)C(=O)[C@@H]12)S(=O)(=O)c1ccc(C)cc1 | -8 | -13 | . | 69* | -2 | 1
COCC(=O)N1CC2(CCN(S(C)(=O)=O)CC2)c2c(n(C)c3cc(OC)ccc23)[C@H]1CO | -3 | 13 | -4 | . | 0 | .
Cc1ccc(S(=O)(=O)Nc2c3ccccc3nc(=O)n2-c2ccccc2)cc1 | . | 59* | -2 | . | . | .
Cc1noc(C)c1NC(=O)Nc1ccc2c(c1)C(=O)N([C@@H](C)CO)C[C@@H](C)[C@@H](CN(C)S(=O)(=O)c1cccs1)OCCCC[C@H](C)O2 | 1 | -1 | . | -14[16.7 µM] | 1 | -13
Cc1cccc(NCc2ccccc2)c1 | 1 | 95* | -5 | -15 | 0 | -29
CCOc1ccc(-n2c(SCC(=O)Nc3nccs3)nc3c(c2=O)SCC3)cc1 | 19 | . | . | -31 | 5 | -5
C[C@H]1CN([C@@H](C)CO)S(=O)(=O)c2ccc(C#CC3CC3)cc2O[C@@H]1CN(C)C(=O)CN(C)C | 4 | -3 | -2 | -3[16.7 µM] | -3 | .
COc1ccc(S(=O)(=O)N(C)C[C@@H]2OCCCC[C@H](C)Oc3ccc(NC(=O)c4ccccc4)cc3C(=O)N([C@H](C)CO)C[C@H]2C)cc1 | 16 | -7 | 0 | 7[16.7 µM] | -5 | 4
CO[C@H]1CN(C)C(=O)c2cc(NC(C)=O)ccc2OC[C@@H](C)N(C(=O)Cc2cccnc2)C[C@H]1C | 3 | -1 | 2 | . | -2 | 0
COc1ccc(OC)c(/C=N/n2c(C)nc3ccccc3c2=O)c1 | -8 | 27 | 14 | 16 | -2 | 4
O=[N+]([O-])c1ccc(O)c(/C=N/Nc2ccc(Cl)nn2)c1 | . | 34 | . | 82* | . | .
SMILES | EWS-Fli inh | INS-1E GSIS act | PGC1a acetyl inh | Env fusion inh | CFTR F508del cor | PAX8 reporter
Cc1nn(-c2ccccc2)c(N2CCCC2)c1/C=N/O | -3 | 91* | -6 | . | 0 | .
CN(C)C(=O)[C@@H]1[C@@H](CO)[C@@H]2Cn3c(ccc(C4=CCCCC4)c3=O)[C@@H]2N1C(=O)c1ccccc1F | -7 | 9 | . | . | -1 | .
CC(O)c1nc2ccc(Cc3ccc4nc(C(C)O)[nH]c4c3)cc2[nH]1 (configuration not stated) | . | 46* | -7 | . | . | .
CCOc1cccc(C(=O)Nc2ccc(NC(=O)c3cc4ccccc4o3)c(OC)c2)c1 | 31 | 12 | -6 | -12 | -4 | -1
CCC1CCCCN1S(=O)(=O)c1ccc(C(=O)Nc2nnc(-c3ccccc3Cl)o2)cc1 (configuration not stated) | . | . | 47 | . | . | .
CC(SCc1ccccc1)C(=O)N/N=C/c1cc2c(cc1Br)OCO2 (configuration not stated) | . | . | -12 | 88* | . | 7
CCN1C(=O)/C(=C/C=C2\C=CN(CC)c3ccccc32)SC1=S | . | -3 | -3 | -22 | . | -34
COc1ccccc1CNS(=O)(=O)c1ccc(-c2cnc(C3CC3)o2)cc1 | 61* | -14 | . | -107 | ? | 34
CCN(CC)c1nc(N)c([N+](=O)[O-])c(NCCO)n1 | 1 | 85* | . | 12 | . | 53
C[C@@H]1CN([C@H](C)CO)C(=O)c2cc(NS(=O)(=O)c3ccc(Cl)cc3)ccc2O[C@H]1CN(C)C(=O)Nc1cccc2ccccc12 | 8 | -10 | -29 | 0[16.7 µM] | -2 | 15
COc1cccc(C(=O)Nc2cc(C)on2)c1 | -79 | -2 | -2 | -25 | -1 | -140
COc1ccc(C(=O)N=C2CCC(C#N)=C3c4cc(OC)c(OC)cc4CCN23)cc1 | . | 109* | . | 2 | . | 8
CC(=O)Nc1ccc(NC(=O)CCC(=O)Oc2ccc(C)cc2)cc1 | 0 | 7 | 1 | -1 | -2 | 32

From PubChem
